Results from PubChem BioAssay AID720621 (The Scripps Research Institute Molecular Screening Center, 2013).
The other results are listed elsewhere or left out. A number with no mark means an inactive call. Active and inactive are the calls of the source.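 How the source made its calls: active means inhibition above the mean of test compounds lying between the control limits plus 3 SD of those (cut at about 14% in these data); inactive means the rest.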

Target: Fibrinogen beta chain (Homo sapiens) (UniProt P02675)
Sequence (P02675 whole entry, looked up): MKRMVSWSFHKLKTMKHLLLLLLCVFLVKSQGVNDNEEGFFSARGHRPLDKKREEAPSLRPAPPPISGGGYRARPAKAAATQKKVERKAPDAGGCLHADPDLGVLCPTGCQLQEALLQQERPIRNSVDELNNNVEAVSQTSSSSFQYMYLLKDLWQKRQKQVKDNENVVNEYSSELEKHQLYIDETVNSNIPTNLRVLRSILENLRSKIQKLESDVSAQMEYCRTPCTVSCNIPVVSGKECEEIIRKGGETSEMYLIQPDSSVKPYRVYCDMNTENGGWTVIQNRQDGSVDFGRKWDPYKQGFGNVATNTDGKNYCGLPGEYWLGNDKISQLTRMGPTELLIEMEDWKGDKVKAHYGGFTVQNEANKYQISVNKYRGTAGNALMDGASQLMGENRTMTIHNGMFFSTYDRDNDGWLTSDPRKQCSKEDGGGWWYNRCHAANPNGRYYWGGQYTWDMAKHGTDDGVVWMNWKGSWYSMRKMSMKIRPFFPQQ
Assay: fibrin DD(E) probe displacement, second cyclic peptide – biochemical, fluorescence polarization, human fibrin, counter-screen for fibrin DD(E)-Tn6 binding project, confirmation (AID 720621);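 further: 0% = median of compound wells and 100% = wells with Aha-Tn7 blocking peptide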
Details: TRITC-Tn6 fluorescence polarization displacement, at 8.3 µM, hits give high values, 0% = median of compound wells, not DMSO

Row | SMILES | inhibition
1 | Cc1cc2cc(CNC(=O)c3ccc(S(=O)(=O)N4CCOCC4)cc3)ccc2[nH]1 | -5.66%
2 | COc1ccc(Nc2nc(-c3ccccc3)cs2)cc1 | 3.89%
3 | O=C(Nc1cccc(-c2nc3ccccc3[nH]2)c1)c1ccc(C(=O)Nc2cccc(-c3nc4ccccc4[nH]3)c2)cc1 | 4.67%
4 | CONc1nc2nonc2nc1NOC | 0.1%
5 | O=C(NCCNc1ccccc1[N+](=O)[O-])c1ccccc1F | 1.36%
6 | Cc1cc2ccccc2n1CCNC(=O)COc1ccc2ccccc2c1 | 4.66%
7 | Cc1nn(C)cc1N1C(=O)c2cccc3c(N)ccc(c23)C1=O | 12.5%
8 | CCOCC(=O)NCc1ccc2c(c1)cc(C)n2C | 3.45%
9 | O=c1[nH]n(-c2ccc([N+](=O)[O-])cc2)c(=O)c2ccccc12 | -1.25%
10 | COc1cc(NC(=O)c2ccc(CNc3c(N4CCCC4)c(=O)c3=O)cc2)cc(OC)c1OC | -3.04%
11 | Cc1ccc(-c2nc(C)sc2CC(=O)O)cc1 | 1.12%
12 | O=c1cc(Cn2nnc(-c3ccc(Cl)cc3)n2)nc2sccn12 | 0.44%
13 | COc1ccc(Nc2nc(-c3cccnc3)nc3ccccc23)cn1 | 1.38%
14 | Cc1ccc(-c2nn(-c3ccccc3)cc2/C=C/C(=O)Nc2cccc(S(N)(=O)=O)c2)cc1 | 9.5%
15 | Cc1cc(C)c2nc(NC(=O)C3CCCO3)sc2c1 (stereo unspecified) | 9.86%
16 | Cc1nnsc1S(=O)(=O)Cc1ccccc1Cl | -7.19%
17 | Oc1ccc(N=Cc2sc3ccccc3c2Cl)cc1 | -3.72%
18 | Cc1ccc(NC(=O)CN2CCc3ccccc3C2)cc1 | -3.5%
19 | O=C(CCl)NNc1cccc(Cl)n1 | -4.59%
20 | COc1ccc(N2C(=O)NC(NS(=O)(=O)c3ccc(Cl)cc3)(C(F)(F)F)C2=O)cc1 (stereo unspecified) | 9.3%
21 | Cc1cc2nc3c(=O)[nH]c(=O)nc-3n(C[C@H](O)[C@H](O)[C@H](O)CO)c2cc1C | 53.3% (active)
22 | CN1c2ccc(C=O)c3c(C=O)ccc(c23)N(C)C1(C)C | 1.94%
23 | CCc1cc(-c2nnc(SCC(=O)NC3CC3)n2C)cs1 | 0.11%
24 | CCOC(=O)N1CCN(Cc2nc(N)nc(Nc3ccc(C)cc3)n2)CC1 | -2.92%
25 | CCC1C(=O)NCCN1C(=O)c1ccc2nc(Cc3ccc(OC)cc3)oc2c1 (stereo unspecified) | -2.38%
26 | CCc1ccccc1NC(=S)Nc1cc(OC)c(NC(=O)C(C)C)cc1OC | 2.55%
